# Reference: PubChem BioAssay
# For part of these data: Results with a measured potency or affinity are listed apart. Activity calls are given as the source filed them.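 How the source made its calls, unless noted: active means earlier screen potentiator hit that boosts the TRPC4 ion channel at some dose, with a dose response; inactive means no potentiation, no dose response, or not a prior hit.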
# What was measured:
# [1] = test system: TRPC4 beta (transient receptor potential cation channel C4), mouse; experiment: TRPC4 cation channel opening, retest – cell-based, Fluo4 calcium, HEK293 TRPC4beta/mu-opioid, duplicates, 10 µM, confirmation (AID 2426;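 active means fluorescence ratio normalized to control raised more than 50% in primary screen plus both repeat runs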;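 on activation: percent rise of integrated ratio over buffer wells lacking compound which define 0%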); details: Fluo4 calcium fluorescence, at 10 µM; hits give high values
# [2] = test system: transient receptor potential cation channel C4 beta (TRPC4), mouse; experiment: TRPC4 cation channel opening, second retest – cell-based, second round, Fluo4, HEK293 TRPC4beta/mu-opioid, 1 µM, confirmation (AID 2461;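 active means primary screen active and over 50% activation in each of two duplicate runs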); details: Fluo4 calcium fluorescence, at 1 µM; hits give high values
# [3] = test system: TRPC4 (transient receptor potential cation channel C4 beta), mouse; experiment: potentiation of DAMGO EC20 TRPC4 response – cell-based, second round, Fluo-4, HEK293 TRPC4beta/mu-opioid, 1 µM, confirmation (AID 2554;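 active means primary screen hit whose fluorescence ratio, in both repeats, exceeds the weak agonist control mean by 3 SD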); details: DAMGO EC20, Fluo-4 calcium flux, at 1 µM; hits give high values
# [4] = test system: TRPC4 beta (transient receptor potential cation channel C4), mouse; experiment: potentiation of DAMGO EC20 TRPC4 response – cell-based, Fluo-4, HEK293 TRPC4beta/mu-opioid, confirmation (AID 2555;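 active means primary screen hit whose calcium fluorescence ratio, in both repeats, exceeds the weak agonist control mean by 3 SD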); details: DAMGO EC20, Fluo-4 calcium flux, at 10 µM; hits give high values
# [5] = target: Short transient receptor potential channel 4 (Mus musculus) (UniProt Q9QUQ5); experiment: blockers of DAMGO-evoked TRPC4 calcium flux – cell-based, Fluo4, HEK293 TRPC4beta/mu-opioid, confirmation (AID 2636;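 active means calcium signal cut by more than 3 SD below the full-agonist control yet still positive, in both repeats and the earlier primary screen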); details: at 10 µM; hits give high values
# [6] = target: Short transient receptor potential channel 4 (Mus musculus) (UniProt Q9QUQ5); experiment: blockers of DAMGO-evoked TRPC4 calcium flux – cell-based, second round, Fluo4, HEK293 TRPC4beta/mu-opioid, 1 µM, confirmation (AID 2637;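 active means calcium signal ratio cut to more than 3 SD under the fully stimulated control mean yet still positive, in both repeats and the primary screen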); details: at 1 µM; hits give high values
# [7] = target: Short transient receptor potential channel 4 (Mus musculus) (UniProt Q9QUQ5); experiment: calcium entry via TRPC4 opening agents – cell-based, HEK293 TRPC4/mu-opioid, Fluo-4 calcium, dose response (AID 434937;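 active means primary screen activator hit with a dose response curve and TRPC4 channel activation at any tested dose; inactive means no activation, no dose response, or not a primary hit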)
# [8] = target: Short transient receptor potential channel 4 (Mus musculus) (UniProt Q9QUQ5); experiment: potentiation of DAMGO-evoked TRPC4 calcium signal – cell-based, HEK293 TRPC4/mu-opioid, Fluo-4 calcium, EC20 DAMGO, dose response (AID 434941);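 further: calcium entry triggered by an EC20 dose of DAMGO at the co-expressed mu-opioid receptor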
# [9] = target: Short transient receptor potential channel 4 (Mus musculus) (UniProt Q9QUQ5); experiment: block of DAMGO-driven TRPC4 calcium entry – cell-based, HEK293 TRPC4/mu-opioid, Fluo-4 calcium, dose response (AID 434942;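 active means primary screen inhibitor hit that blocks the TRPC4 channel at some tested dose, yielding a dose curve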)
# [10] = target: Short transient receptor potential channel 6 (Mus musculus) (UniProt Q61143); experiment: TRPC6 blockade by TRPC4 inhibitor hits – cell-based, HEK293, membrane potential dye, duplicate, selectivity assay for TRPC4 inhibitor project, confirmation (AID 434948;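 active means active in primary screen and both duplicates, each dropping signal beyond three positive-control SD with fluorescence still positive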); details: HEK293 TRPC6, membrane potential dye fluorescence, at 10 µM, stimulated with maximal-effect acetylcholine; hits give high values
# [11] = target: Short transient receptor potential channel 6 (Mus musculus) (UniProt Q61143); experiment: TRPC6 opening by TRPC4 activator hits – cell-based, HEK293, membrane potential dye, duplicate, selectivity assay for TRPC4 activator project, confirmation (AID 434950;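 active means membrane potential signal rise above negative control mean plus 3 SD in both duplicates, also active in the earlier TRPC4 screen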); details: HEK293 TRPC6, membrane potential fluorescence, at 10 µM; activation: hits give high values; outcome: activation
# [12] = target: Short transient receptor potential channel 6 (Mus musculus) (UniProt Q61143); experiment: positive modulators of mouse TRPC6 channel – HEK293 cells, membrane potential dye, duplicate, selectivity assay for TRPC4 potentiator project, confirmation (AID 434952;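 active means compound raising the membrane signal above positive-control mean plus 3 SD in both repeats, and a primary screen hit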); details: HEK293 TRPC6, membrane potential dye fluorescence, at 10 µM, maximal acetylcholine added after compound; hits give high values
# [13] = target: Short transient receptor potential channel 4 (Mus musculus) (UniProt Q9QUQ5); experiment: calcium flux activators in TRPC4/5HT1a cells, counter-screen for TRPC4 activator project, cell-based, second counter screen, HEK293 TRPC4/5HT1a, Fluo-4 (AID 434977;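 active means calcium signal rise above buffer-control mean plus 5 SD in both duplicates, and also a hit in the primary screen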); details: Fluo-4 calcium flux, at 10 µM; hits give high values
# [14] = serotonin-gated TRPC4 signal block – cell-based, second counter screen, HEK293 TRPC4/5HT1a, Fluo-4, counter-screen for TRPC4 inhibitor project, confirmation (AID 434978;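 active means primary screen active whose calcium signal fell more than 3 SD beyond the full-serotonin control mean in both duplicate plates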;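 further: serotonin given first at submaximal then at maximal dose after compound preincubation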); details: Fluo-4 calcium flux, at 10 µM, serotonin added to trigger calcium flux; hits give high values
# [15] = test system: TRPC4 (mouse), co-expressed with 5HT1a in HEK293; experiment: enhancement of serotonin-evoked TRPC4 response – cell-based, second counter screen, HEK293 TRPC4/5HT1a, Fluo-4, counter-screen for TRPC4 potentiator project, confirmation (AID 434979;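 active means signal rise over 3 SD above mean of control wells given weak agonist, in both repeats and first screen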); details: Fluo-4 calcium flux, at 10 µM, serotonin added at its EC20 dose; hits give high values
# [16] = nonspecific calcium rise without TRPC4 – cell-based, HEK293 mu-opioid receptor line, counter-screen for TRPC4 activator project, confirmation (AID 449723;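 active means hit in primary screen, with calcium signal over 5 SD above buffer well mean in both duplicates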;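 further: counter screen cells carry the mu-opioid receptor alone and lack TRPC4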); details: HEK293 mu-opioid cells, Fluo-4 calcium fluorescence, at 10 µM; hits give high values
# [17] = nonspecific potentiation of DAMGO calcium response – cell-based, HEK293 mu-opioid receptor line, counter-screen for TRPC4 allosteric potentiator project, confirmation (AID 449724;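 active means calcium signal rise more than 3 SD above the low-dose agonist control mean, in both duplicate plates and the primary screen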); details: HEK293 mu-opioid receptor cells, Fluo-4 calcium flux, at 10 µM, compound added before EC20 DAMGO stimulus; hits give high values
# Short transient receptor potential channel 6 (Mus musculus), sequence (Q61143 whole entry, looked up): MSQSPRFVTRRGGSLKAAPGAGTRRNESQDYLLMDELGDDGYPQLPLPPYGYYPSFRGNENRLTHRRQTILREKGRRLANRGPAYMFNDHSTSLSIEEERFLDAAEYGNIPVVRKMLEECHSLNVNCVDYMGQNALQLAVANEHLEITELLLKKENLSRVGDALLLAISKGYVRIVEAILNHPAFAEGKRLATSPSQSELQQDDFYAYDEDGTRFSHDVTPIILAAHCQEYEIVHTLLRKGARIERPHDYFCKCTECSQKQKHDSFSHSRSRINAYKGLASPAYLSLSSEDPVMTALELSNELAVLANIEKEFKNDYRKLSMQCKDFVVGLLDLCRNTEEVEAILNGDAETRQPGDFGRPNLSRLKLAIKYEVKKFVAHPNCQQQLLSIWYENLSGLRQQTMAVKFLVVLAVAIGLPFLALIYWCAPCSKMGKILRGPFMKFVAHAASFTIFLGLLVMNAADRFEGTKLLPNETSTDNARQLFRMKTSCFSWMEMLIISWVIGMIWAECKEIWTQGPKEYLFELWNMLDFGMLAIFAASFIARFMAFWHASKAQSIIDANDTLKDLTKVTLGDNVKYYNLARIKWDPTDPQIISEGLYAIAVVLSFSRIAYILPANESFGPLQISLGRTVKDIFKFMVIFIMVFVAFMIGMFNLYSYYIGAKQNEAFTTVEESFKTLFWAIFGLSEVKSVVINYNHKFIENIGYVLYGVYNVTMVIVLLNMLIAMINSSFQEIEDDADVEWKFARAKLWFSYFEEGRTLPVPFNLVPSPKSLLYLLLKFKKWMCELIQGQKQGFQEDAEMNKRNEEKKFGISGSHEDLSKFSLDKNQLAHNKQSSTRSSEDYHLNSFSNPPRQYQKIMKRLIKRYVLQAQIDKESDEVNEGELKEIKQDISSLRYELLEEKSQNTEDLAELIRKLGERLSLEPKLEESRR
# Short transient receptor potential channel 4 (Mus musculus), sequence (Q9QUQ5 whole entry, looked up): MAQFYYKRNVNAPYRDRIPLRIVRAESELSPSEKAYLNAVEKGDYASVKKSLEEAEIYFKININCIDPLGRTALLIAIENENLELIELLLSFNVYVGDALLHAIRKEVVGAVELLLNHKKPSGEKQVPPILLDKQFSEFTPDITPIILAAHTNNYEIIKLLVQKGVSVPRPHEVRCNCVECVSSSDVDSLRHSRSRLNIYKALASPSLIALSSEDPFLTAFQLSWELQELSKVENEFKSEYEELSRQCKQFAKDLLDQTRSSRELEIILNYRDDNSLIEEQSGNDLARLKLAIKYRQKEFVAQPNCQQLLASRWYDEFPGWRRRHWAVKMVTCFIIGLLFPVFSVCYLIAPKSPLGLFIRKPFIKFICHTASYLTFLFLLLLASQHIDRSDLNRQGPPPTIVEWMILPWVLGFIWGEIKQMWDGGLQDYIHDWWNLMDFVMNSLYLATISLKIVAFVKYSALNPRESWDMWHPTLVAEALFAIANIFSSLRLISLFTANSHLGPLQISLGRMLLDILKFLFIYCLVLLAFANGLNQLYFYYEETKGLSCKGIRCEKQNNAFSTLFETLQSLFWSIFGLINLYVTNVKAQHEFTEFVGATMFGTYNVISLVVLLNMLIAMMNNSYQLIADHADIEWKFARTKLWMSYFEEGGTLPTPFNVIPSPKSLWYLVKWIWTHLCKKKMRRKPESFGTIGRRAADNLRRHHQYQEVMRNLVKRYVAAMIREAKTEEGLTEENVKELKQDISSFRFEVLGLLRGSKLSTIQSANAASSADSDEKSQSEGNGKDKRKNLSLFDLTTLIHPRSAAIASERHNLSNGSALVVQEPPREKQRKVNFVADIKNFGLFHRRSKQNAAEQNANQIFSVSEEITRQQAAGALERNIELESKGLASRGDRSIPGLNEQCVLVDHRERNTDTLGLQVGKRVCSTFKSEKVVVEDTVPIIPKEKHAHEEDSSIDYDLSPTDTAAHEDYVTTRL
smiles,measurement,setting,value
COc1ccc(OCCN(C)Cc2c(O)ccc3ccccc23)cc1,outcome,[1],inactive
same,outcome,[2],inactive
same,outcome,[3],inactive
same,outcome,[4],inactive
same,outcome,[5],inactive
same,outcome,[6],inactive
same,outcome,[7],inactive
same,outcome,[8],inactive
same,outcome,[9],inactive
same,outcome,[10],inactive
same,outcome,[11],inactive
same,outcome,[12],inactive
same,outcome,[13],inactive
same,outcome,[14],inactive
same,outcome,[15],inactive
same,outcome,[16],inactive
same,outcome,[17],inactive
CCOC(=O)c1cnc2ccc(Cl)cc2c1NCCN(C)C,outcome,[1],inactive
same,outcome,[2],inactive
same,outcome,[3],inactive
same,outcome,[4],inactive
same,outcome,[5],inactive
same,outcome,[6],inactive
same,outcome,[7],inactive
same,outcome,[8],inactive
same,outcome,[9],inactive
same,outcome,[10],inactive
same,outcome,[11],inactive
same,outcome,[12],inactive
same,outcome,[13],inactive
same,outcome,[14],inactive
same,outcome,[15],inactive
same,outcome,[16],inactive
same,outcome,[17],inactive
CCCN1CCC(NC(=O)Cc2cccc(C)c2)CC1,outcome,[1],inactive
same,outcome,[2],inactive
same,outcome,[3],inactive
same,outcome,[4],inactive
same,outcome,[5],inactive
same,outcome,[6],inactive
same,outcome,[7],inactive
same,outcome,[8],inactive
same,outcome,[9],inactive
same,outcome,[10],inactive
same,outcome,[11],inactive
same,outcome,[12],inactive
same,outcome,[13],inactive
same,outcome,[14],inactive
same,outcome,[15],inactive
same,outcome,[16],inactive
same,outcome,[17],inactive
OC(CNCCC(c1ccccc1)c1ccccc1)COc1ccccc1 (stereo not given),outcome,[1],inactive
same,outcome,[2],inactive
same,outcome,[3],inactive
same,outcome,[4],inactive
same,outcome,[5],inactive
same,outcome,[6],inactive
same,outcome,[7],inactive
same,outcome,[8],inactive
same,outcome,[9],inactive
same,outcome,[10],inactive
same,outcome,[11],inactive
same,outcome,[12],inactive
same,outcome,[13],inactive
same,outcome,[14],inactive
same,outcome,[15],inactive
same,outcome,[16],inactive
same,outcome,[17],inactive
CCOc1ccccc1C(=O)NCCc1cnc[nH]1,outcome,[1],inactive
same,outcome,[2],inactive
same,outcome,[3],inactive
same,potentiation,[4],10% (active)
same,outcome,[5],inactive
same,outcome,[6],inactive
same,outcome,[7],inactive
same,outcome,[8],inactive
same,outcome,[9],inactive
same,outcome,[10],inactive
same,outcome,[11],inactive
same,outcome,[12],inactive
same,outcome,[13],inactive
same,outcome,[14],inactive
same,potentiation,[15],16.9% (active)
same,outcome,[16],inactive
same,outcome,[17],inactive
Nc1nn2c(C(F)(F)F)cc(=O)[nH]c2c1N=Nc1cccc(F)c1,outcome,[1],inactive
same,outcome,[2],inactive
same,outcome,[3],inactive
same,outcome,[4],inactive
same,outcome,[5],inactive
same,outcome,[6],inactive
same,outcome,[7],inactive
same,outcome,[8],inactive
same,outcome,[9],inactive
same,outcome,[10],inactive
same,outcome,[11],inactive
same,outcome,[12],inactive
same,outcome,[13],inactive
same,outcome,[14],inactive
same,outcome,[15],inactive
same,outcome,[16],inactive
same,outcome,[17],inactive
CCCCNC(=O)/C(C#N)=C/c1ccc(F)cc1F,outcome,[1],inactive
same,outcome,[2],inactive
same,outcome,[3],inactive
same,potentiation,[4],9% (active)
same,outcome,[5],inactive
same,outcome,[6],inactive
same,outcome,[7],inactive
same,outcome,[8],inactive
same,outcome,[9],inactive
same,outcome,[10],inactive
same,outcome,[11],inactive
same,outcome,[12],inactive
same,outcome,[13],inactive
same,outcome,[14],inactive
same,outcome,[15],inactive
same,outcome,[16],inactive
same,outcome,[17],inactive
CCOC(=O)C1=C(C)N(C)C(=S)NC1c1cccc(Cl)c1Cl (stereo not given),outcome,[1],inactive
same,outcome,[2],inactive
same,outcome,[3],inactive
same,potentiation,[4],25% (active)
same,outcome,[5],inactive
same,outcome,[6],inactive
same,outcome,[7],inactive
same,outcome,[8],inactive
same,outcome,[9],inactive
same,outcome,[10],inactive
same,outcome,[11],inactive
same,outcome,[12],inactive
same,outcome,[13],inactive
same,outcome,[14],inactive
same,outcome,[15],inactive
same,outcome,[16],inactive
same,outcome,[17],inactive
CCOc1ccc(CN2CCCC(CNC(=O)c3ccc(F)cc3)C2)cc1CO (stereo not given),outcome,[1],inactive
same,outcome,[2],inactive
same,outcome,[3],inactive
same,outcome,[4],inactive
same,outcome,[5],inactive
same,outcome,[6],inactive
same,outcome,[7],inactive
same,outcome,[8],inactive
same,outcome,[9],inactive
same,outcome,[10],inactive
same,outcome,[11],inactive
same,outcome,[12],inactive
same,outcome,[13],inactive
same,outcome,[14],inactive
same,outcome,[15],inactive
same,outcome,[16],inactive
same,outcome,[17],inactive
CCOC(=O)c1cc(=O)n(Cc2ccccc2C)c2ccccc12,outcome,[1],inactive
same,outcome,[2],inactive
same,outcome,[3],inactive
same,potentiation,[4],74% (active)
same,outcome,[5],inactive
same,outcome,[6],inactive
same,outcome,[7],inactive
same,outcome,[8],inactive
same,outcome,[9],inactive
same,outcome,[10],inactive
same,outcome,[11],inactive
same,outcome,[12],inactive
same,outcome,[13],inactive
same,outcome,[14],inactive
same,potentiation,[15],48.4% (active)
same,outcome,[16],inactive
same,outcome,[17],inactive
O=C(c1cc2cc(Br)cc(Br)c2oc1=O)N1CCCC1,outcome,[1],inactive
same,outcome,[2],inactive
same,outcome,[3],inactive
same,outcome,[4],inactive
same,outcome,[5],inactive
same,outcome,[6],inactive
same,outcome,[7],inactive
same,outcome,[8],inactive
same,outcome,[9],inactive
same,outcome,[10],inactive
same,outcome,[11],inactive
same,outcome,[12],inactive
same,outcome,[13],inactive
same,outcome,[14],inactive
same,potentiation,[15],15.8% (active)
same,outcome,[16],inactive
same,outcome,[17],inactive
CC(=O)OCC1O[C@@H](O[C@@H]2C[C@H]3C(C)(C)[C@H](OC(C)=O)CC[C@]3(C)[C@H]3CC[C@]45C[C@]4(CC[C@H]5[C@@H](C)C[C@@H](O)[C@H](O)C(C)(C)O)[C@@]32C)[C@H](O)[C@@H](O)[C@@H]1O (stereo not given in full),activation,[1],173% (active)
same,outcome,[2],inactive
same,outcome,[3],inactive
same,outcome,[4],inactive
same,outcome,[5],inactive
same,outcome,[6],inactive
same,outcome,[7],inactive
same,outcome,[8],inactive
same,outcome,[9],inactive
same,outcome,[10],inactive
same,outcome,[11],inactive
same,outcome,[12],inactive
same,outcome,[13],inactive
same,outcome,[14],inactive
same,outcome,[15],inactive
same,activation,[16],28.8% (active)
same,outcome,[17],inactive
CC(C)c1cccc(OCCCCN(C)C)c1,outcome,[1],inactive
same,outcome,[2],inactive
same,potentiation,[3],9% (active)
same,potentiation,[4],20% (active)
same,outcome,[5],inactive
same,outcome,[6],inactive
same,outcome,[7],inactive
same,outcome,[8],inactive
same,outcome,[9],inactive
same,outcome,[10],inactive
same,outcome,[11],inactive
same,outcome,[12],inactive
same,outcome,[13],inactive
same,outcome,[14],inactive
same,potentiation,[15],16.2% (active)
same,outcome,[16],inactive
same,outcome,[17],inactive
CCOc1ccc(CN(C)CC(=O)NNC(=O)c2ccc(Cl)cc2)cc1OC,outcome,[1],inactive
same,outcome,[2],inactive
same,potentiation,[3],41% (active)
same,potentiation,[4],22% (active)
same,outcome,[5],inactive
same,outcome,[6],inactive
same,outcome,[7],inactive
same,outcome,[8],inactive
same,outcome,[9],inactive
same,outcome,[10],inactive
same,outcome,[11],inactive
same,outcome,[12],inactive
same,outcome,[13],inactive
same,outcome,[14],inactive
same,potentiation,[15],11% (active)
same,outcome,[16],inactive
same,outcome,[17],inactive
CN(C)CCCNC(=O)/C=C/c1ccc(OCc2c(F)cccc2Cl)cc1,outcome,[1],inactive
same,outcome,[2],inactive
same,outcome,[3],inactive
same,outcome,[4],inactive
same,outcome,[5],inactive
same,outcome,[6],inactive
same,outcome,[7],inactive
same,outcome,[8],inactive
same,outcome,[9],inactive
same,outcome,[10],inactive
same,outcome,[11],inactive
same,outcome,[12],inactive
same,outcome,[13],inactive
same,outcome,[14],inactive
same,potentiation,[15],16.2% (active)
same,outcome,[16],inactive
same,outcome,[17],inactive
